Test results taken from PubChem BioAssay (NCI).
The panel holds about 83,000 compounds, 20% with a hit somewhere; the sample as a whole holds those more often.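 Percent growth is the endpoint: 0 to 100 indicates growth inhibition (40 means 60% inhibition), 0 means no net growth, and negative values indicate cell death.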 Unmarked numbers belong to inactive results. Activity calls are given as the source filed them. How the source made its calls: active means growth percent below 10; inactive means the rest.

test system: HL-60(TB) leukemia; assay: NCI-60 one-dose screen, 48 h (100 = growth as untreated, 0 = no growth, -100 = all killed); conditions: 10 µM unless noted

Q: For `CC1(C)CC[C@]2(C(=O)N3CCOCC3)CC[C@]3(C)C(=CC[C@@H]4[C@@]5(C)C/C(=C/c6ccco6)C(=O)C(C)(C)[C@@H]5CC[C@]43C)[C@@H]2C1`, which growth is on record?
A: Its growth is 57.2%.

Q: Which growth does the source give for `CCCCN1C(=O)/C(=c2\sc3n(c2=O)C2C(NN=3)N(CC)C(=O)N2CC)c2cccc(C)c21` (stereo not given) here?
A: Its growth is 2.95% (active).

Q: With `Fc1ccc(-c2cc3nc(C(Cl)Cl)nc(-c4cccs4)n3n2)cc1` as the molecule, how does the growth read?
A: Its growth is -2% (active).

Q: `NC(=O)c1c(NC(=O)c2ccccc2C(F)(F)F)sc2c1CCC(=O)C2` was tested. Which growth did it give?
A: The growth was 1.97% (active).

Q: `O=c1c2ccccc2nc(COc2ccccc2)n1NS(=O)(=O)c1ccc(Cl)cc1` was tested. Which growth did it give?
A: Its growth is 75.7%.
